Measured values from PubChem BioAssay AID504834 (National Center for Advancing Translational Sciences (NCATS), 2011).
Out of some 320,000 compounds screened, about 22,000 (6.9%) were called active. A call without a number means that no potency is given here. Not shown: some 27% with an inconclusive outcome. Calls come from the whole dose curve; as a rule, active = well fitted inhibition curve with a large enough effect; inconclusive = small, poorly fitted or top-dose-only effect, or another doubt; inactive = no such curve, though single readings can be large or run the other way. Only a selection was taken, and actives are over-represented in it overall.

Assay: Primary qHTS for delayed death inhibitors of the malarial parasite plastid, 96 hour incubation
Settings: P. falciparum luciferase reporter growth; series mostly up to 28.7 µM
Excerpt: The goal of this screen is to discover new antimalarial compounds that act by inhibiting the development of the apicoplast in the malarial parasite Plasmodium falciparum. The biochemical processes that make this organelle essential for erythrocytic stage parasites are not well understood. However, antibiotics such as azithromycin and tetracycline, which target the apicoplast translational machinery, have a potent antimalarial effect.
We have developed a cell-based assay that measures parasite growth based on the expression of an integrated copy of a firefly luciferase reporter. To detect small molecules that cause this "delayed death" phenotype, erythrocytes infected with the luciferase-expressing parasites were incubated with compounds for either one or two generations, corresponding to 48 and 96 hours, respectively. Compounds that inhibit parasite growth in the second generation, but not the first, should be enriched in antimalarials that target the apicoplast. Growth inhibition is detected by a decrease in luciferase activity.
Assay Provider: David Fidock and Eric Ekland, Columbia University
Keywords: NIH Roadmap, MLPCN, MLI, MLSMR, qHTS, NCGC, qHTS, malaria, luciferase, viability
Four microliters of infected erythrocytes (2% hematocrit, 0.05% parasitemia final concentration) in culture medium were dispensed and the plates incubated for 96 hours at 37 C in 5% CO2. Two microliters of luciferase detection reagent was added and luminescence was detected by a ViewLux (PerkinElmer) reader.
Potency is the fitted concentration of half-maximal effect.

Compound | Potency
CN1C(=O)c2ccccc2C(C(=O)NCCCN2CCCC2)C1c1c[nH]c2ccccc12 (stereo not given) | 10.4 µM (active)
Fc1cnc(N2CCOCC2)nc1NCc1ccccc1 | 2.94 µM (active)
COc1ccc(N(CC(=O)Nc2cc(OC)cc(OC)c2)S(=O)(=O)c2c(C)n[nH]c2C)cc1 | inactive
Cc1ccc2[nH]c3c(=O)n(CC(=O)NCCc4ccc(Cl)cc4)ncc3c2c1 | 13.1 µM (active)
O=C(/C(=C/c1cccc(Cl)c1)c1nc2ccccc2[nH]1)c1ccccc1 | 11.7 µM (active)
COc1ccc(CNC(=O)c2ccc3oc(C(C)C)nc3c2)cc1 | inactive
Cc1ccc(SCc2c(C(=O)N/N=C/C3CC=CCC3)nnn2-c2nonc2N)cc1 (stereo not given) | inactive
CN(CCc1ccccn1)C(=O)c1ccc(OC2CCN(Cc3ccccn3)CC2)cc1 | inactive
CC1COc2ccccc2N1C(=O)c1ccc(F)cc1 (stereo not given) | inactive
C=CCN1C(=O)c2ccc(C(=O)N3CCC(C(=O)OCC)CC3)cc2C1=O | inactive
CN(Cc1ccccc1)C(=O)COc1ccccc1 | inactive
CCN(CC)c1ccc(NC(=O)CN2C(=O)NC3(CCc4ccccc43)C2=O)cc1 (stereo not given) | inactive
CCn1c(SC(C)C(=O)Nc2ccc(N3CCOCC3)cc2)nnc1-c1ccco1 (stereo not given) | inactive
N#Cc1ccc(S(=O)(=O)NCC(=O)OCC(=O)NCCc2ccccc2)cc1 | inactive
COc1ccc(CCNC(=O)CCC(=O)NC2CCCCC2)cc1OC | inactive
COc1ccc(C(=O)COC(=O)CNC(=O)c2cccs2)cc1Br | inactive
CCc1nc2ccc(C(=O)N3CCN(c4cccc(Cl)c4)CC3)cc2nc1CC | 7.38 µM (active)
COc1ccc(C)cc1Nc1nc(-c2c(C)[nH]c3ccccc23)cs1 | inactive
COc1ccccc1OCCNC(=O)C(CCSC)NC(=O)COc1ccccc1 (stereo not given) | inactive
Cc1cccc(NC(=O)C2CCCN(C(=O)Nc3ccc(F)cc3)C2)c1C (stereo not given) | inactive
CCc1ccc2c(c1)C(c1ccc([N+](=O)[O-])cc1)=NNC(c1ccccc1)=N2 | inactive
Cc1ccc(Nc2nnc(SC(C)C(=O)NC3CC3)s2)cc1 (stereo not given) | 14.7 µM (active)
CCN1C(=S)N[C@@H](c2cccc(C(F)(F)F)c2)C(C(=O)OC)=C1C | inactive
O=C(Nc1ccc(N2CCCCC2)cc1)c1cc(S(=O)(=O)N2CCOCC2)ccc1F | inactive
CCN(CC(=O)Nc1ccccc1C(F)(F)F)C(=O)CSCc1c(C)noc1C | inactive
Cc1cc(Cl)ccc1OCCCC(=O)Nc1cccc(-n2cnnn2)c1 | inactive
O=C1c2cccc3cccc(c23)C(=O)N1c1cccc(O)c1 | inactive

Compound | Potency
COc1ccc(-n2nnnc2SCC(=O)Nc2ccccc2)cc1 | inactive
COCCNC(=O)C1CCN(C(=O)C2CC(=O)N(c3ccc(C)cc3)C2)CC1 (stereo not given) | inactive
Cc1ccc(NC(=O)[C@H](Cc2ccccc2)NC(=O)C2CCNCC2)cc1 | inactive
O=C1CN(C(=O)c2ccccc2F)C(c2ccc(F)cc2)c2cc(F)ccc2N1 (stereo not given) | inactive
COc1ccc(CC(=O)OC(C)C(=O)Nc2ccc(S(N)(=O)=O)cc2)cc1 (stereo not given) | inactive
Cc1ccc2nc(/C(C#N)=C\c3ccc(OC(=O)c4cccs4)cc3)[nH]c2c1 | 9.28 µM (active)
Nc1ccccc1Sc1ccc(C(F)(F)F)cc1[N+](=O)[O-] | inactive
CC(Oc1cccc(Cl)c1)C(=O)Nc1ccc(S(=O)(=O)Nc2ncccn2)cc1 (stereo not given) | inactive
CCCC(C(=O)OCCN(CC)CC)(c1ccccc1)c1ccccc1 | 10.7 µM (active)
Cc1cc(=O)oc2c(C)c(OCC(=O)NCCc3ccc(S(N)(=O)=O)cc3)ccc12 | inactive
COc1ccccc1CC(=O)Nc1ccc(S(=O)(=O)N2CCCC2)cc1 | inactive
Cc1cc(C(=O)NCCc2ccc(Cl)cc2)c(C)o1 | inactive
Cn1cc(Cl)c(C(=O)NNC(=S)Nc2cccc(Cl)c2)n1 | inactive
COc1ccc(-c2nn(-c3ccccc3)cc2/C=C2/SC(=S)N(CCCC(=O)O)C2=O)c(C)c1 | inactive
Clc1ccc(Cn2ncc3c(NCc4cccnc4)ncnc32)cc1 | inactive
O=C(CSc1nnc(CNC(=O)c2ccc(F)cc2)o1)Nc1ccc2c(c1)OCO2 | inactive
O=C(CN1C(=O)c2cccnc2Oc2ccc(Cl)cc21)Nc1ccc(F)cc1 | inactive
COc1ccccc1C(=O)NC(CCSC)C(=O)NNC(=O)c1ccccc1C (stereo not given) | inactive
O=C(c1ccc(S(=O)(=O)N2CCOCC2)cc1)N1CCN(c2ccccc2)CC1 | inactive
COc1ccc(CN2CC(C(=O)NC3CCCCC3)CC2=O)cc1 (stereo not given) | inactive
COc1ccc(CCNC(=O)c2nnc(CS(=O)(=O)c3ccccc3)o2)cc1OC | inactive
N#Cc1c(-c2ccccc2)c(-c2ccccc2)n[nH]c1=O | inactive
O=C(Nc1ccncc1)c1ccc([N+](=O)[O-])cc1Cl | inactive
COc1ccc(NC(=O)CSCc2ccc([N+](=O)[O-])cc2)cc1OC | inactive
CN(CC(=O)Nc1cccc(F)c1)C(=O)C1CSC2(C)CCC(=O)N12 (stereo not given) | inactive
CC(C)(C)c1ccc(Oc2ccc(N)cc2)cc1 | inactive
COC(=O)c1sccc1NC(=O)c1ccc(Cl)cc1 | inactive

Compound | Potency
COc1cc(/C=C2\CCCc3c2nc2ccccc2c3C(=O)O)cc(Cl)c1O | inactive
CCCCCOC(=O)NCCOC(=O)Nc1ccc(C(=O)OCC)cc1 | 11.7 µM (active)
Cc1cccc(OCC(=O)NC(=S)Nc2ccccc2N2CCOCC2)c1 | inactive
CCN1CCN(C(=O)C2CCN(S(=O)(=O)c3cc(Cl)ccc3Cl)CC2)CC1 | inactive
CC(C)c1nc2cc(C(=O)NC(C)c3cnn(C)c3)ccc2o1 (stereo not given) | inactive
O=S(=O)(Nc1n[nH]c(C(F)(F)F)n1)c1ccccc1 | inactive
Cc1cc(C)c(C#N)c(SCC(=O)N(CC(C)C)C2CCS(=O)(=O)C2)n1 (stereo not given) | inactive
Cc1ccc(C)c(N2CCN(C(=O)CCCn3c(=O)c4cccn4c4cccnc43)CC2)c1 | 13.1 µM (active)
Cc1ccn2c(c1)nc(=O)c1cc(S(=O)(=O)N3CCC(C)CC3)ccc12 | inactive
Cc1cccc([C@H](C)c2cnc[nH]2)c1C | 4.26 µM (active)
Cc1cccc(NC(=O)Nc2ccc3c(c2)OCO3)n1 | inactive
COc1cccc(CN2CCN(Cc3ccc4cccc(F)c4n3)CC2CCO)c1 (stereo not given) | inactive
O=C(O)/C=C/c1cn(Cc2ccccc2)nc1-c1cccs1 | inactive
CCCC(=O)Nc1nnc(-c2ccccc2)o1 | inactive
Cc1cc(=O)oc2cc(OCC(=O)Nc3nnc(C4CC4)s3)ccc12 | inactive
O=C(C1CC(=O)N(C2CCCCC2)C1)N1CCN(c2ccccc2)CC1 (stereo not given) | inactive
Cc1ccccc1C1=NC(C(F)(F)F)(C(F)(F)F)c2c(n(-c3ccc(F)cc3)c(=O)[nH]c2=O)N1 | 11.7 µM (active)
Cn1c(=O)c2c(nc(SCCNS(=O)(=O)c3ccccc3)n2C)n(C)c1=O | 14.7 µM (active)
CCOC(=O)CN1CC23C=CC(O2)C(C(=O)Nc2ccc(F)cc2)C3C1=O (stereo not given) | inactive
Cc1c(C(=O)NC(C)C2CC3CCC2C3)cccc1[N+](=O)[O-] (stereo not given) | inactive
CCN(CC)c1ccc(C(=O)N/N=C(\C)c2cccc(OC)c2)cc1 | inactive
COc1cccc(CNC(=O)C2CC(=O)N(C3CCCCCCC3)C2)c1 (stereo not given) | inactive
CN(CC(=O)O)S(=O)(=O)c1ccc2oc3ccccc3c2c1 | inactive
O=C(CCc1ccccc1Cl)Nc1ccc(S(=O)(=O)Nc2nccs2)cc1 | inactive
COc1ccc2[nH]c3ccc(OC)cc3c2c1 | inactive
COc1cc(OC)cc(C(=O)NCCSCc2ccc(Cl)cc2)c1 | inactive
Cc1ccc2c(c1)N(CC(=O)N1CCCC(C)C1)C(=O)CO2 (stereo not given) | inactive

Compound | Potency
CCOc1ccc2sc(NS(=O)(=O)c3ccc(N)cc3)nc2c1 | inactive
Cc1ccc(S(=O)(=O)N(C)CC(=O)NC2CCCC2)cc1 | inactive
C=CCN1CCN(C(=O)CCCc2ccccc2)CC1 | inactive
COc1cccc(NC(=O)C(Sc2nc3ccccc3c(=O)n2CC(C)C)c2ccccc2)c1 (stereo not given) | 2.62 µM (active)
COCCCNC(=S)N1CCN(c2nc(-c3cccc(OC)c3)cs2)CC1 | inactive
COc1cccc(CC2(CO)CCCN(CC3=Cc4cc(OC)ccc4OC3)C2)c1 (stereo not given) | inactive
CCOCCCNC(=S)Nc1ccc2nc(N3CCN(CC)CC3)cc(C)c2c1 | inactive
COc1cccc2sc(NNC(=O)c3nc4ccccc4s3)nc12 | 9.28 µM (active)
CCC(C(=O)OCCN(CC)CC)c1ccccc1 (stereo not given) | inactive
CCOC(=O)c1c(NC(=O)CSc2nccc(=O)[nH]2)sc(C)c1C | inactive
CCC(=O)N(CCc1ccccc1)Cc1cc2cc(C)ccc2[nH]c1=O | inactive
COc1cc(OC)c(C(=O)NCc2ccc3c(c2)OCO3)cc1OC | 13.1 µM (active)
O=C(c1ccc(-n2cnnn2)cc1)N1CCN(C(c2ccccc2)c2ccccc2)CC1 | 4.65 µM (active)
Cc1ccc(Cl)c(OCC(=O)NN2CCN(C)CC2)c1 | inactive
CN(CCc1ccccn1)C1CCCN(S(=O)(=O)c2ccccc2Cl)C1 (stereo not given) | inactive
CCOCCCNC(=O)C(NC(=O)CNC(=O)c1ccccc1)c1ccc(OC)cc1 (stereo not given) | inactive
CCn1c(=O)c(=O)n(CC)c2cc(N3CCCCC3)c(NC(=O)c3ccc(Cl)cc3)cc21 | inactive
NS(=O)(=O)c1ccc(CNC(=O)c2cccc(S(=O)(=O)N3CCc4ccccc43)c2)cc1 | inactive
COCCOC1CCN(C(=O)c2ccc(OC)c(OC3CCN(C(C)C)CC3)c2)CC1 | inactive
COc1cnc(-c2ccccn2)nc1Oc1ccc(C(C)(C)C)cc1 | 0.329 µM (active)
COC(=O)c1ccc(CSc2nncn2C)cc1 | inactive
CCN(CC)c1ccc(S(=O)(=O)N2CCCCC2)cc1NC(=O)C1=COCCO1 | 10.4 µM (active)
CCCc1cc(-c2n[nH]c(=S)n2CC)c2ccccc2n1 | 1.65 µM (active)
Cc1ccnc(N2C(=O)c3ccc([N+](=O)[O-])cc3C2=O)c1 | inactive
